# Compound activity: PubChem BioAssay, The Scripps Research Institute Molecular Screening Center
# hgDAF-12 ag: H. glycines DAF-12 receptor agonists, primary screen, cell-based, luminescence, HEK293, GAL4 fusion, UAS-luciferase; Nuclear hormone receptor DAF-12 (Heterodera glycines), GAL4 fusion; HEK293 GAL4-hgDAF12 UAS-luciferase reporter, agonist luminescence; normalized to butyrate control; activation, % at 6.8 µM; hit rate 1.8% among 370,000;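 active = activation above a cutoff set at the mean of all screened compounds plus 3 SD, cut at about 10% in these data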;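 also: 0% = DMSO wells and 100% = sodium butyrate wells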
# hcDAF12 agonist: H. contortus DAF-12 nuclear receptor activators, primary screen, cell-based, luminescence, HEK293, lit1-tk-luc reporter; HEK293 hcDAF-12 lit1-tk-luc reporter; 0% DMSO, 100% Δ7-dafachronic acid; activation, % at 6.8 µM; hit rate 1.4% among 370,000;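 active = activation above the mean of all tested compounds plus 3 SD, cut at about 5.5% in these data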;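 also: 100% = response to 3 µM Δ7-dafachronic acid high control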
# ssDAF12 agonist: S. stercoralis DAF-12 nuclear receptor activators, primary screen, cell-based, luminescence, HEK293, GRIP1 co-expression, lit1-tk-luc. Nuclear hormone receptor DAF-12 (Strongyloides stercoralis). HEK293 ssDAF-12/GRIP1 lit1-tk-luc reporter; % of 3 µM dafachronic acid response. activation, % at 6.8 µM. hit rate 1% among 370,000;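 active = activation above the mean over all tested compounds plus 3 SD, cut at about 0.9% in these data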;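 also: 0% = DMSO-only wells and 100% = 3 µM delta7-dafachronic acid wells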
# SMARCA2 activ: SMARCA2 (BRM) function activators, primary screen, cell-based, luminescence, high throughput | MG213 cells, MMTV-luciferase reporter, dexamethasone, overnight | activation, % at 9.1 µM | hit rate 1% among 370,000 | AID 652017, 2013; in the data active = activation above about 7.8%;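 also: 0% = vehicle wells and 100% = reference activator wells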
# DAX1 inh: DAX1 (NR0B1) inhibitors on StAR promoter, primary screen, cell-based, luminescence, SF-1 (NR5A1), full-length DAX-1. HEK293T StAR-luciferase reporter, SF-1/DAX-1 repression relief. inhibition, % at 6.8 µM. hit rate 1.1% among 370,000. AID 652010, 2013;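 active = inhibition above the mean over all tested compounds plus 3 SD, cut at about 3.6% in these data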;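 also: 0% = DAX-1 cells with DMSO and 100% = cells lacking DAX-1 with DMSO; higher inhibition means more luminescence from relief of DAX-1 repression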
# LXR ag: LXR agonists, Gal4 luciferase reporter, confirmation, counter-screen for hcDAF-12 agonist project, cell-based, luminescence, HEK293, H. contortus campaign. 3,400 tested, under 10 active. AID 743027, 2013. shares compounds with hcDAF12 agonist. activation, % at 6.8 µM. HEK293 Gal4-LXR tk-luc reporter, 24 h; normalized: DMSO 0%, positive control 100%;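 active = mean percent activation of the reporter above a cutoff set as the average over tested compounds plus their standard deviation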
# Target sequence (P55055 whole entry, looked up, the tested form may be a part): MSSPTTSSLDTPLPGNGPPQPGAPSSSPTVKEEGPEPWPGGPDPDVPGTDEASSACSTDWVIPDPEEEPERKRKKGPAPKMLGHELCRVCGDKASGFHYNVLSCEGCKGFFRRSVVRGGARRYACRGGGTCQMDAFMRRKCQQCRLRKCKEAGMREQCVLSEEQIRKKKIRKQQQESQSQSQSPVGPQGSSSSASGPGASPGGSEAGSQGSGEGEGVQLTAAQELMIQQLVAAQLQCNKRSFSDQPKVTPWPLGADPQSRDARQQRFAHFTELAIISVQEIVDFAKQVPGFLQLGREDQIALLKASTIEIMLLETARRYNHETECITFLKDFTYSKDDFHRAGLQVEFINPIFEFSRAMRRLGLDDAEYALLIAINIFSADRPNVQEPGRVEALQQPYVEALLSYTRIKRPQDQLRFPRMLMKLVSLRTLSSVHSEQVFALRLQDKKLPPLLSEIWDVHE
# hcDAF12 ag: H. contortus DAF-12 receptor agonists, confirmation, cell-based, luminescence, HEK293, lit1-tk-luc, triplicate | hit rate 61% among 3,400 | HEK293 hcDAF-12 lit1-tk-luc reporter; % of Δ7-dafachronic acid response | shares compounds with hcDAF12 agonist | activation, % at 6.8 µM | AID 743032, 2013;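 active = mean activation across triplicate tests above the threshold derived from the earlier primary screen, cut at about 5.5% in these data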;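 also: 0% = DMSO only wells and 100% = 3 µM Δ7-dafachronic acid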
# Starred values were filed as active, the others as inactive; . = no result given. The list is not random: actives were taken first. Their share in the collection is about 4.2%.
SMILES,hgDAF-12 ag,hcDAF12 agonist,ssDAF12 agonist,SMARCA2 activ,DAX1 inh,LXR ag,hcDAF12 ag
CC(C)C[C@@H]1COc2cccc(N3CCSCC3)c2S(=O)(=O)N1C,0,3,-1,-1,-1,.,.
Cc1ccc(S(=O)(=O)CCC(=O)N2CCc3ccccc32)cc1,2,6.8*,1,3,1,0,4
O=C1N2CCc3ccccc3C2CS(=O)(=O)N1Cc1ccc(F)cc1 (stereo unspecified),-2,-3,-1,-1,-1,.,.
Cc1cc(Br)cn2c(Cc3ccccc3)c(-c3cccc(Cl)c3)nc12,3,7.0*,0,-2,-1,0,2
CN1OC[C@@H]2CN[C@H](c3ccc(-n4ccnc4)cc3)C[C@@H]21,-2,-2,-1,0,-1,.,.
O=C(N/N=C1\CCCc2ccccc21)c1ccccc1Cl,3,1,-1,1,1,.,.
Fc1cccc(Cc2c(C3CCCCC3)nc3c4ccccc4ccn23)c1,10,8.6*,1,3,3,0,5
CCCc1nc2c(C)cc(Br)cn2c1Cc1ccccc1,7,11*,1.0*,5,1,1,7.4*
COCCNC(=O)c1cc2c(=O)n3cccc(C)c3nc2n(Cc2ccncc2)c1=N,-2,-1,-1,-1,0,.,.
Cn1c(=O)c(/C=C/c2ccccc2)nc2ccccc21,23*,13*,2.4*,5,4.2*,1,16*
CCCc1nc2c3ccccc3ccn2c1Cc1cccc(Cl)c1,12*,6.7*,1,4,2,1,7.1*
N#Cc1c(SCC(=O)Nc2nc3ccccc3s2)sc2c(O)cc(=O)[nH]c12,4,7.9*,1,-1,1,0,5
O=C(N/N=C/c1cc([N+](=O)[O-])ccc1O)c1ccc2c(c1)OCCO2,1,-1,-2,-4,0,.,.
O=C(c1cc(-c2ccccc2Cl)on1)N1CCCC1,12*,8.6*,1,1,3,1,12*
O=C(c1cc(-c2ccc(Br)cc2)on1)N1CCOCC1,13*,7.2*,0,7,3,1,5
O=C(Nc1ccc(Cl)c(-c2nc3ccccc3[nH]2)c1)c1ccc2c(c1)OCO2,1,-2,-1,2,-1,.,.
CS(=O)(=O)N1N=C(c2ccccc2)CC1c1ccc2c(c1)OCO2 (stereo unspecified),7,7.0*,1,3,1,0,7.4*
COc1ccc(-c2c(-c3ccccc3OC)sc3ccccc23)cc1F,0,0,-1,-3,1,.,.
CCNC(=S)Nc1cc(-c2ccc(Cl)cc2)[nH]n1,4,0,-1,-1,0,.,.
Cn1c(=NN=Cc2ccccc2OCCO)sc2ccccc21,9,7.8*,1.7*,5,3,0,7.9*
Brc1cccc(-c2nc3c4ccccc4ccn3c2Cc2ccccc2)c1,1,7.2*,1.0*,4,-1,0,7.4*
CN(C)c1ncnc2c1ncn2C1OC(CO)C(O)C1O (stereo unspecified),-6,-1,-2,-2,-2,.,.
Cn1c(=O)c(/C=C/c2ccc(F)cc2)nc2ccccc21,7,10.0*,0,-1,1,0,9.9*
CCC(c1nnnn1-c1ccc2c(c1)OCCO2)N1CCN(Cc2c(F)cccc2Cl)CC1 (stereo unspecified),-2,-1,-2,-4,-1,.,.
CC(C)C[C@H]1COc2ccc(Cl)cc2S(=O)(=O)N1C[C@H](NC(=O)OC(C)(C)C)C(C)C,-3,-1,-1,-1,0,.,.
